Screens (PubChem)
Tau fluor counter: Counterscreen qHTS for Inhibitors of Tau Fibril Formation, Fluorescence Polarization; 0.93% of 280,000 active; tau K18 P301L Alexa594 fluorescence, heparin fibrillization; Potency, µM (titrated, usually from 57.7 µM), for the others: at the highest dose activity change, negative = decrease; also: potency is read from the fitted curve at half-maximal effect; nearly all actives have a fitted effect of over 55% in size
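Human tau K18 P301L (15 uM unlabeled, 0.24 uM Alexa 594-labeled) in 100 mM sodium acetate pH 7 with 20 uM heparin, 6 hr at 37 C. ThT 30 uM added, 1 hr ambient; Alexa 594 FP and total fluorescence read at 555/632 nm.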
KDM4E inh: qHTS Assay for Inhibitors of Human Jumonji Domain Containing 2E (JMJD2E); Potency, µM (series often up to 57.1 µM), for the others: top-dose activity change, negative = inhibition, usual class: inhibitors; 1.6% of 230,000 active; JMJD2E catalytic domain, FDH-coupled NADH fluorescence (FDH is formaldehyde dehydrogenase); Lysine-specific demethylase 4E (Homo sapiens), B2RXH2; AID 2147, 2009; active = well fitted inhibition curve with a large enough effect, not every such curve was filed as active; inconclusive = small, poorly fitted or top-dose-only effect, or another doubt; inactive = no such curve, though single readings can be large or run the other way;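 also: potency is read from the fitted curve at half-maximal effect; 0% = wells with enzyme and -100% = buffer wells without enzyme; nearly all actives have a fitted effect of over 50% in size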
Target sequence (B2RXH2 1-337 limits assumed): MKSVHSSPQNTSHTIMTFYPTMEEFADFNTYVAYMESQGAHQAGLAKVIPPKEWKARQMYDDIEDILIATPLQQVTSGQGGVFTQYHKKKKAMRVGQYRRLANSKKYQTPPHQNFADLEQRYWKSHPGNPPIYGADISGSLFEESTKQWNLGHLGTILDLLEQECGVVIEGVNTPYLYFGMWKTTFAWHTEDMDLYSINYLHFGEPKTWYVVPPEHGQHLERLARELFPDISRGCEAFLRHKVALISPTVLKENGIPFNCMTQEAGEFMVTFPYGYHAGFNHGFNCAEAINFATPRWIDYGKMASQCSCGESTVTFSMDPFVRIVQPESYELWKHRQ
Tau ThT inhib: qHTS for Inhibitors of Tau Fibril Formation, Thioflavin T Binding; 2.1% of 270,000 active; Potency, µM (doses to about 57.4 µM), without a hit: at the top dose activity, negative = inhibition, hits mostly inhibitors; AID 1460, 2008; recombinant tau K18 P301L (four-repeat tau fragment), heparin-induced fibrillization, ThT fluorescence; Microtubule-associated protein tau (Homo sapiens), P10636; also: potency is read from the fitted curve at half-maximal effect; nearly all actives have a fitted effect of over 55% in size
Target sequence (P10636 561-689 P618L limits assumed): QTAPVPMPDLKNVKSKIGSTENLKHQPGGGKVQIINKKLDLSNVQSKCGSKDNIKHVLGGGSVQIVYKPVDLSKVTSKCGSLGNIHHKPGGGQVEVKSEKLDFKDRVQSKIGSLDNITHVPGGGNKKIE
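Heparin-induced fibrillization of the P301L-mutant K18 repeat-domain fragment of human tau was followed by ThT binding in quantitative high-throughput format.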
FBPA coupling cs: qHTS Assay for Inhibitors of Fructose-1,6-bisphosphate Aldolase from Giardia Lamblia: Coupling assay counterscreen; activity change, negative = inhibition, % at 58.2 µM, hits read low; AID 2472, 2010; coupling enzyme system counterscreen, AmpLite Red fluorescence; 0.67% of 290,000 active; in the data active = activity change below about -30%
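Activity here indicates interference with the coupling reaction, not aldolase inhibition. Compounds at 57.5 uM final met coupling enzymes for 10 min at RT; substrate and AmpLite Red detection followed, with a 525/598 nm fluorescence read after 20 min.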
Sfp inh: qHTS Assay for Inhibitors of Bacillus subtilis Sfp phosphopantetheinyl transferase (PPTase). Potency, µM, inactives show largest response in the series, negative = inhibition, actives largely listed as inhibitors. Biochemical Sfp PPTase activity, qHTS. 4'-phosphopantetheinyl transferase ffp (Bacillus subtilis), Q9F4F7. 3.5% of 310,000 active. AID 1490, 2009;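 also: the enzyme is Sfp with the accession as filed and its product quenches rhodamine fluorescence; potency is read from the fitted curve at half-maximal effect; 0% = enzyme reaction without inhibitor and -100% = no enzyme wells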
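Sfp 15 nM + cpd, 15 min RT; start w/ rhodamine-CoA 5 uM, BHQ-2-YbbR 12.5 uM (final); 50 mM Hepes pH 7.6, 10 mM MgCl2, 0.01% NP-40, 0.01% BSA; read 525/598 nm at 0 and 30 min.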
Tau FP inhib: qHTS for Inhibitors of Tau Fibril Formation, Fluorescence Polarization | AID 1468, 2008 | K18 P301L tau heparin fibrillization, Alexa594 FP, 6 h | 0.39% of 280,000 active | Potency, µM (titrated, usually from 57.7 µM), for inactives: top-dose activity, negative = inhibition, actives largely listed as inhibitors | Microtubule-associated protein tau (Homo sapiens), P10636; also: potency is read from the fitted curve at half-maximal effect; nearly all actives have a fitted effect of over 55% in size
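Read-out: fluorescence polarization of Alexa 594-labeled tau (0.24 uM), 555 nm excitation, 632 nm emission. Mixtures held 15 uM unlabeled K18 P301L, compound and 20 uM heparin, pH 7 acetate buffer, incubated 6 hr at 37 C.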
* marks the source's active call; other numbers are inactive results; [ ] = dose if it differs, or a comment. Rows were chosen to be rich in hits. Some 5.3% of all compounds tested hit in one or more screens of this group. Unless noted, calls follow the shape of the dose curve; as a rule, active = well fitted curve in the direction sought with a large enough effect; inconclusive = small, poorly fitted or top-dose-only effect, or another doubt; inactive = no such curve, though single readings can be large; an effect the other way counts as inactive or inconclusive. Unless noted, % is scaled to controls: 0 for no effect and ±100 for the full control effect.

For Nc1cccnc1Sc1ccc(Cl)cc1 the results were Tau fluor counter -5.6%, KDM4E inh inconclusive, Tau ThT inhib -0.5%, FBPA coupling cs -4.6, Sfp inh 4.7% and Tau FP inhib -4.7%.
`COc1ccc(Br)cc1CN1C(=O)c2ccccc2C1C(=O)NC1CCCCCC1` (stereo unspecified) gave Tau fluor counter -20.7%, Tau ThT inhib inconclusive and Tau FP inhib -1.2%.
`O=C(Nc1cc(C(F)(F)F)ccc1N1CCOCC1)C1Cc2ccccc2CN1C(=O)c1ccco1` (stereo unspecified) gave Tau fluor counter -14.3%, KDM4E inh inconclusive, Tau ThT inhib inconclusive, FBPA coupling cs -18.8, Sfp inh 28.2µM* and Tau FP inhib inconclusive.
For CC(C)(C=O)C1=CC(=O)c2ccccc2C1=O the results were Tau fluor counter inconclusive, KDM4E inh 4.1%, Tau ThT inhib 8.91µM*, FBPA coupling cs -63.2*, Sfp inh 6.31µM* and Tau FP inhib inconclusive.
Screening O=C(CCNc1ccccc1)c1cccc([N+](=O)[O-])c1 returned Tau fluor counter -7.4%, KDM4E inh 6.4%, Tau ThT inhib -10.6%, FBPA coupling cs -1.6, Sfp inh -15.6% and Tau FP inhib -3.7%.
O=C1CC2(CCCC2)CC(=O)N1CCCCNCC1COc2ccccc2O1 (stereo unspecified) was read as Tau fluor counter -3.9%, Tau ThT inhib 3.9%, Sfp inh inconclusive and Tau FP inhib -2.7%.
Screening COc1ccc(/C=C/C(=O)c2cc3c(cc2N)OCO3)cc1 returned Tau fluor counter 15.8µM*[quencher], KDM4E inh 22.4µM*, Tau ThT inhib 2.82µM*, FBPA coupling cs -0.9, Sfp inh inconclusive and Tau FP inhib -1.9%.
O=C(CSc1nnc(Cc2csc(Nc3cccc(Cl)c3)n2)o1)N1CCc2ccccc21 was read as Tau fluor counter 7.08µM*[quencher], KDM4E inh 0.0%, Tau ThT inhib inconclusive, FBPA coupling cs -5.4, Sfp inh 15.3% and Tau FP inhib 5.8%.
Screening NC(=O)/C(=N\O)c1ccccc1 returned Tau fluor counter -2.9%, KDM4E inh 5.1%, Tau ThT inhib -7.5%, FBPA coupling cs 3.4, Sfp inh 10.7% and Tau FP inhib -2.1%.
`O=c1cc(N2CCCCC2)c(-c2ccccc2)nn1Cc1cccc(Cl)c1` gave Tau fluor counter -4.1%, KDM4E inh 5.2%, Tau ThT inhib inconclusive, FBPA coupling cs 4.5, Sfp inh 35.5µM* and Tau FP inhib 1.1%.
`CC(C)=CCC[C@](C)(O[C@@H]1O[C@H](CO)[C@@H](O)[C@H](O)[C@H]1O)[C@H]1CC[C@]2(C)[C@@H]1[C@H](O)C[C@@H]1[C@@]3(C)CC[C@H](O[C@@H]4O[C@H](CO)[C@@H](O)[C@H](O)[C@H]4O[C@@H]4O[C@H](CO)[C@@H](O)[C@H](O)[C@H]4O)C(C)(C)[C@@H]3[C@@H](O)C[C@]12C` gave Tau fluor counter -5.0%, Tau ThT inhib -3.3%, FBPA coupling cs 2.2, Sfp inh -2.4% and Tau FP inhib -5.3%.
`Nc1cccc2c1C(=O)N(C(=O)/C=C/c1cccc(F)c1)C2=O` gave Tau fluor counter -15.7%, KDM4E inh inconclusive, Tau ThT inhib 14.1µM*, FBPA coupling cs -0.7, Sfp inh -28.4% and Tau FP inhib inconclusive.
CCCS(=O)(=O)c1c(S(=O)(=O)CCC)c2c(N)cccn2c1C(=O)c1ccccc1 was read as Tau fluor counter -26.8%, KDM4E inh -21.8%, Tau ThT inhib inconclusive, FBPA coupling cs -18.1, Sfp inh 4.3% and Tau FP inhib 2.4%.
Screening O=C(CN1C(=O)COc2ccccc21)N(Cc1ccccc1)Cc1ccccn1 returned Tau fluor counter -16.4%, KDM4E inh -7.2%, Tau ThT inhib -2.5%, FBPA coupling cs -0.1, Sfp inh -3.4% and Tau FP inhib inconclusive.
For COC(=O)[C@@H](NC(=O)N1CCc2nc(-c3ccccc3)c3c(c2C1)CO[C@@H](C)C3)C(C)C the results were Tau fluor counter 3.5%[11.6 µM], KDM4E inh 7.4%[11.4 µM], Tau ThT inhib 6.0%[11.5 µM], FBPA coupling cs -0.2, Sfp inh -3.5% and Tau FP inhib -2.9%[11.6 µM].
`Cc1ccc(-c2nc3cc(N)ccc3o2)c(C)c1` gave Tau fluor counter -28.1%, KDM4E inh inconclusive, Tau ThT inhib inconclusive, FBPA coupling cs -2.6, Sfp inh 1.4% and Tau FP inhib 9.5%.
Screening COc1ccc(Cl)cc1/C=C1/C(=O)ON=C1C returned FBPA coupling cs 5.0 and Sfp inh 50.1µM*.
For CCN(CC)CCCC(C)n1c(-c2ccccc2)nc2c(NC3CCCCC3)nc(C)nc21 (stereo unspecified) the results were Tau fluor counter -6.9%, KDM4E inh inconclusive, Tau ThT inhib -8.7%, FBPA coupling cs -1.2, Sfp inh 2.9% and Tau FP inhib -1.1%.
Screening COc1ccc(/C=C2/C(=O)N(c3ccccc3)N=C2C)cc1OC returned FBPA coupling cs 0.6 and Sfp inh 12.8%.
For COc1cc(/C=C(\C#N)c2nc3c(s2)CCCC3)ccc1O the results were Tau fluor counter 14.1µM*[quencher], KDM4E inh -29.0%, Tau ThT inhib 11.2µM*, FBPA coupling cs -0.5, Sfp inh -20.9% and Tau FP inhib 4.2%.
`CC(C(=O)Nc1ccc(O)cc1C(=O)O)N1C(=O)/C(=C\c2cccs2)SC1=S` (stereo unspecified) gave Sfp inh 22.4µM*.
Screening COc1ccccc1Nc1n[nH]c(=S)s1 returned Tau fluor counter 6.4%, KDM4E inh 20µM*, Tau ThT inhib -8.8%, FBPA coupling cs -0.4, Sfp inh 79.4µM* and Tau FP inhib 5.6%.
Cc1cc(C)c2cc(C#N)c(N3CCCC3)nc2c1 was read as Tau fluor counter -4.5%, KDM4E inh inconclusive, Tau ThT inhib -9.9%, FBPA coupling cs 0.7, Sfp inh 44.7µM* and Tau FP inhib -3.3%.
Cc1ccc(C2NC(=O)c3sc(=S)n(-c4ccccc4)c3N2)cc1 (stereo unspecified) was read as Tau fluor counter -11.1%, KDM4E inh -2.3%, Tau ThT inhib -17.0%, FBPA coupling cs 2.7, Sfp inh 39.8µM* and Tau FP inhib -5.3%.
COc1cccc(-c2cc(C(F)(F)F)n3ncc(C(=O)OC(C)C)c3n2)c1 was read as Tau fluor counter -17.4%, Tau ThT inhib -5.9% and Tau FP inhib -9.3%.
For O=C(COc1ccc(/C=N/NS(=O)(=O)c2ccccc2)cc1)NCc1ccccc1 the results were Tau fluor counter -24.7%, KDM4E inh -3.6%, Tau ThT inhib -6.8%, FBPA coupling cs 0.4, Sfp inh 0.0% and Tau FP inhib -7.2%.
COC(=O)C1=C(C)N(Cc2ccccc2)C(=NCC2CC2)N[C@H]1c1ccccc1 was read as FBPA coupling cs 0.2 and Sfp inh 12.1%.
